Screens from PubChem BioAssay.
WT yeast gro inh – growth inhibition of WT yeast, mitochondrial fusion screen; mitochondrial fusion phenotypic screen, WT strain; inhibition, % at 10 µM; actives 2.1% (n = 190,000); in the data active = inhibition above about 58%; tested in S. cerevisiae
CHOP inhibitor – blocks CHOP induction under ER stress; CHO-K1 CHOP-promoter luciferase, tunicamycin-induced, 15-18 h; inhibition, % at 10 µM; actives 3.8% (n = 220,000); AID 2732;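 active = compounds that reduced the stress-induced luciferase reporter signal by more than about 70% of percent inhibition, limit read from the data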;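 note: 0% = tunicamycin plus vehicle and 100% = wells without tunicamycin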
L major viab – reduces viability of Leishmania major promastigotes | resazurin fluorescence viability | inhibition, % at 10 µM | actives 9% (n = 200,000) | AID 1063; in the data active = inhibition above about 50%;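 note: promastigotes grown with compound for 44 hours at 28 °C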
RAM network inh – blocks the yeast RAM network; S. cerevisiae dse1pr::URA3 reporter, 5-FOA growth OD615, 2 d; analog-sensitive cbk1-as2 kinase mutant strain; inhibition, % at 50 µM; actives 1.8% (n = 190,000); AID 868;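 active = inhibition above a set limit, 3 SD over mean compound inhibition, cut at about 8.4% in these data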;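 note: 0% = DMSO-only wells with no growth and 100% = 10 µM 1-NA-PP1 full growth; inhibition rescues growth on 5-FOA so higher OD means more RAM inhibition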
Starred values were filed as active, the others as inactive; . = no result shown. Sampled rows, rich in hits. Any-hit rate of the full collection: about 13%.

SMILES | WT yeast gro inh | CHOP inhibitor | L major viab | RAM network inh
CC1CCc2nc3ccccc3c(C(=O)OCC(=O)NC3CCS(=O)(=O)C3)c2C1 (stereo unspecified) | -9.1 | 5.3 | 6.1 | 1.5
C=CCN(Cc1nc(-c2ccc(OC)c(OC)c2)oc1C)C1CCS(=O)(=O)C1 (stereo unspecified) | 13.6 | 6.6 | 53.6* | -0.4
COc1ccc(CNC(=O)COC(=O)c2n[nH]c3ccccc23)cc1 | 17.6 | -0.7 | -2.8 | 10.4*
CN(CCO)c1cnccn1 | -23.3 | -4.9 | -6.8 | 3.8
CCOC(=O)c1ccccc1NC(=O)c1cccs1 | -2.6 | 91.5* | 3.5 | 2.2
Cc1ccc(-c2csc3ncnc(SCC(N)=O)c23)cc1 | 4.2 | 35.4 | -11.1 | 3.2
COc1ccc(CCN(C(=O)C(F)(F)F)C(C(=O)NC2CCCCC2)c2ccc(C)s2)cc1 (stereo unspecified) | 3.1 | 87.4* | 67.6* | 4.9
Cc1cc(C)n(-c2ccc(C(=O)OCC(=O)Nc3ccc(S(=O)(=O)N4CCCCC4)cc3)cc2)n1 | 10.2 | 30.3 | 83.8* | 4.4
COc1ccc(/C=N/OC/C(O)=C(\C#N)c2nc3ccccc3[nH]2)cc1OC | -0.2 | -30.4 | -3.8 | 2.7
O=c1oc2ccccc2c(O)c1Cc1cc(Cl)c2cccnc2c1O | . | -0.3 | . | .
NC(=O)c1c(-c2ccc(Cl)cc2Cl)csc1NC(=O)Cc1ccccc1 | 2.4 | 73.0* | 47.3 | 3.9
O=[N+]([O-])c1cc(C(F)(F)F)ccc1NCCCCNS(=O)(=O)c1ccc(Cl)cc1 | -7.1 | 46.9 | 24.4 | 7.7
CCOC(=O)c1c(C)[nH]c(C(=O)COC(=O)CCC2CCCC2)c1C | 1.6 | 7.4 | -0.6 | 0.7
COc1ccc(CNC(=O)CN(CCC(C)C)S(=O)(=O)c2ccc3c(c2)OCCO3)cc1 | 5.2 | -8.2 | 79.8* | 1.3
COc1ccc(CNCCC(c2ccccc2)C2CCOC(C)(C)C2)cc1 (stereo unspecified) | 14.5 | 24.9 | 90.5* | 0.8
CC(=O)c1ccccc1OCCCN1CCCCC1 | 6.9 | 9.2 | 89.5* | -1.0
Cc1ccc(NS(=O)(=O)c2cccc(C(=O)Nc3cc(C)on3)c2)cc1 | 9.7 | 17.8 | 90.6* | -0.3
CCCOc1ccc(-c2nn(-c3ccccc3)cc2/C=C2\SC(N)=NC2=O)cc1 | 7.4 | -18.6 | -1.7 | 8.8*
CC(C)(C)NC(=O)CSc1ncnc2c1nnn2Cc1ccccc1Cl | -42.0 | 0.7 | 57.3* | 1.5
CSc1ccc(CNc2ccc(Cl)cc2)cc1 | -2.6 | -15.0 | 99.9* | 2.7
CCSc1c(-c2ccccc2)nc2c(C)cccc2c1C(=O)O | -2.8 | 1.6 | -3.9 | 0.7
COc1ccc(-c2nc3c4c(ncn3n2)-c2ccccc2CC42CCCC2)cc1 | 16.5 | 3.5 | 9.0 | 6.4
OC(CN1CCN(Cc2ccccc2)CC1)c1ccccc1 (stereo unspecified) | -4.7 | -9.1 | 69.3* | 1.7
CCC1CSC(Nc2ccc(C(=O)/C=C/c3ccc(Br)cc3)cc2)=N1 (stereo unspecified) | 44.8 | 89.4* | 97.5* | -0.3
CC(O)CC(C(=O)NNc1ccccc1)C(=O)NNc1ccccc1 (stereo unspecified) | 53.1 | 35.3 | 62.8* | 0.9
SMILES | WT yeast gro inh | CHOP inhibitor | L major viab | RAM network inh
Cc1cc(F)ccc1S(=O)(=O)N1CCCOC1CNC(=O)C(=O)NCCc1c[nH]c2ccccc12 (stereo unspecified) | -13.0 | 21.5 | 32.9 | 1.3
Cc1cccc(NC(=S)N(Cc2ccc(Br)cc2)Cc2ccc(C(=O)O)cc2)c1 | 0.1 | 6.9 | 4.8 | 7.2
CCOc1c(Br)cc(CNCc2cccs2)cc1OC | -4.7 | 25.2 | 3.1 | 1.7
CC(=O)Nc1ccc(NC(=O)C2CCN(C(=O)c3cccs3)CC2)cc1 | -16.4 | -1.2 | -5.2 | 1.7
Cc1cccc(OCC(=O)N/N=C/c2ccc3c(c2)OCO3)c1 | -5.4 | 13.6 | -4.1 | 3.4
CCc1nn(-c2ccccc2)c(=S)c2ccccc12 | 1.0 | 47.1 | 3.7 | 1.8
CC(C)c1ccc(N=c2c([N+](=O)[O-])nn(-c3ccc4c(c3)OCCO4)n2O)cc1 | 29.4 | 23.0 | 2.1 | 1.5
O=C(CCn1nnc2ccccc21)N1CCN(c2ccccc2)CC1 | -3.9 | 3.4 | 14.7 | -0.3
COC(=O)N/N=C/c1cc(Cl)cc(Cl)c1OCc1ccccc1F | 6.7 | 53.0 | -2.8 | 4.6
C=CCOc1ccc2nnc(C)n2n1 | -4.1 | -11.7 | 10.9 | -0.7
CCOC(=O)N=Nc1c(O)n(Cc2ccccc2)c2ccccc12 | 9.2 | 79.7* | 0.3 | 10.5*
Cc1sc(NC(=O)CSc2nnc(-c3ccc(F)cc3)o2)c(C#N)c1C | 10.9 | -2.3 | 6.0 | 1.6
CCOc1cc(CO)cc(Br)c1OCC(=O)Nc1ccccc1C | 1.1 | 13.2 | 6.4 | 1.3
COc1ccc(-n2c(C)nc3c(cnn3-c3ccc(C)c(C)c3)c2=O)cc1 | 14.0 | 73.1* | 1.1 | -0.2
Cc1ccc(-n2c(O)c(/C=N/n3cnnc3)c3ccccc3c2=O)cc1 | -4.0 | 13.8 | -9.0 | -0.7
Cn1c(N)c(N2CCN(c3ccccc3)CC2)c(=O)[nH]c1=O | -6.8 | -4.8 | -6.8 | 0.4
Cc1ccc(OCCn2cnc(Cl)c2Cl)cc1 | -3.7 | 13.2 | -2.6 | -0.2
COc1ccc(-c2nnc3n2-c2ccccc2SC3)cc1OC | -25.6 | -3.6 | -1.2 | 0.9
COc1ccc2cc3cc(C(=O)Nc4ccccc4N4CCN(C)CC4)oc3nc2c1 | 19.2 | 86.0* | 99.5* | -0.1
COC(=O)CN1C(=S)N(c2ccc(F)cc2)C(=O)C1CC(=O)Nc1ccc(F)cc1 (stereo unspecified) | . | -2.9 | . | .
O=C(CN(Cc1ccccc1)S(=O)(=O)c1ccc2c(c1)OCCO2)N/N=C/c1cccc(Br)c1 | -8.8 | 51.2 | 80.2* | 5.7
COCc1ccc(CN2CCc3c([nH]c4ccccc34)C2C(C)(C)C)o1 (stereo unspecified) | -4.0 | 62.1 | 50.4* | -1.1
N#Cc1ccc(/C=N/N=C(N)N)cc1 | -5.3 | 20.6 | 78.7* | 0.0
CCOC(=O)C(C(=O)Nc1nc2ccccc2s1)C1CCCCC1 (stereo unspecified) | 14.6 | 74.2* | 85.5* | 5.9
CC1(C)SC[C@H](C(=O)Nc2cccc(Cl)c2)N1C=O | . | -0.1 | . | .
SMILES | WT yeast gro inh | CHOP inhibitor | L major viab | RAM network inh
COC(=O)NCN1C(=O)C2C3C=CC(C3)C2C1=O (stereo unspecified) | 5.1 | -3.9 | 0.5 | 0.0
O=C(CN1C(=O)c2ccccc2S1(=O)=O)c1ccc2c(c1)OCCO2 | . | 94.3* | . | .
O=C(CNc1ccc(C(F)(F)F)cc1[N+](=O)[O-])OCC(=O)c1ccccc1 | 21.6 | 28.8 | -1.0 | 11.2*
Cn1nc(-c2ccc(C(=O)NCCO)cc2)c2ccccc2c1=O | . | 9.3 | . | .
COc1ccc(CN2CCN(S(=O)(=O)c3ccc(NC(C)=O)cc3)CC2)c(OC)c1OC | -5.2 | -7.0 | 15.7 | 0.5
O=S(=O)(NCc1ccc2c(c1)OCO2)c1ccc2c(c1)oc1ccccc12 | 20.4 | 95.2* | -4.0 | 2.0
O=C1NC(c2ccccc2)Nc2c1sc(=S)n2-c1ccccc1 (stereo unspecified) | 9.2 | -1.9 | 15.6 | 4.5
Cc1ccc(S(=O)(=O)N2CCCCC2)cc1NC(=O)CNCc1ccco1 | . | -0.4 | . | .
CCCC(c1nnnn1Cc1cccs1)N1CCN(c2nc3ccccc3s2)CC1 (stereo unspecified) | 33.7 | 49.3 | 97.2* | 1.3
